An excerpt weighted towards active compounds, which were near 3.6% of everything screened.
PLK1 PBD block: inhibitors of human PLK1 polo-box domain binding; P53350; Plk1 PBD binding of FITC phosphopeptide, fluorescence polarization; Potency, µM, inactives show max response, negative = inhibition, hits mostly inhibitors; 360,000 tested, 2.8% active; AID 720504; also: potency is read from the fitted curve at half-maximal effect; series mostly up to about 57 µM; % is scaled to controls: 0 for no effect and ±100 for the full control effect; nearly all actives have a fitted effect of over 65% in size
KAT2A inh: GCN5L2 (KAT2A) acetyltransferase inhibition; GCN5L2 HAT assay, ThioGlo1 CoA-SH fluorescence; Potency, µM (highest dose often 58.9 µM), for the others: top-dose activity change, negative = inhibition, most hits filed as inhibitors; AID 504327; Q92830; 390,000 tested, 0.21% active; also: potency is read from the fitted curve at half-maximal effect; % is scaled to controls: 0 for no effect and ±100 for the full control effect
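Fluorescence readout, Ex340nm/Em540nm: ThioGlo1 (50uM final) reacts with free CoA thiol released as 20nM GCN5L2 acetylates H3(1-25) peptide (75uM) using acetyl-CoA (70uM). Compound and enzyme sat 15 min beforehand; 20 min room-temperature reaction.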
VDR inhibitor: blocks the human vitamin D receptor; VDR-SRC2-3 peptide fluorescence polarization, 2 h; Potency, µM, for the others: max response, negative = inhibition, usual class: inhibitors; 400,000 tested, 0.93% active; AID 504847; also: potency is read from the fitted curve at half-maximal effect; % is scaled to controls: 0 for no effect and ±100 for the full control effect
Target sequence (P11473 whole entry, looked up): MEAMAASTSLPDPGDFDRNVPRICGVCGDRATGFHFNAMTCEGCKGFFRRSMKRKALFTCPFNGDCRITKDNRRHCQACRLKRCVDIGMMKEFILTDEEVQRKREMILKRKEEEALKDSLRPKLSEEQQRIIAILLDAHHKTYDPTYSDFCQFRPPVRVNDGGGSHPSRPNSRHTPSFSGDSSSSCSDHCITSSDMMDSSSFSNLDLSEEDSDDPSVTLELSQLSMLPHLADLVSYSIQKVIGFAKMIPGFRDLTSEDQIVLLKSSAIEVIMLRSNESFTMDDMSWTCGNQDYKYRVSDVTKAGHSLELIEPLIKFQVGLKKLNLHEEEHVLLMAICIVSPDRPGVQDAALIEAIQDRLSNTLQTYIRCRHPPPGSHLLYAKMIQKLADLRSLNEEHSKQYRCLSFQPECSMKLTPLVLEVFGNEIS
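Two reagent solutions held at 4 deg C in the dark were dispensed, compounds pinned at 23 nl, and the mixture incubated 2 h at room temperature. Read-out: fluorescence polarization of VDR–SRC2-3 peptide binding.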
Rango release inh: inhibition of RanGTP-driven Rango-importin beta dissociation; O95149+P62826; Biochemical FRET Rango-importin beta, RanGTP-induced dissociation; Potency, µM (doses to about 46.1 µM), for inactives: at the top dose activity change, negative = inhibition; 340,000 tested, 0.071% active; AID 540253; calls by dose curve; also: potency is read from the fitted curve at half-maximal effect; % of control where 0% means no effect; nearly all actives have a fitted effect of over 45% in size
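Two FRET readings bracket the reaction: one 5 min after compound meets Rango–importin beta, another 45 min after RanGTP-RCC1 (0.6 uM Ran, 0.2 uM RCC1, 2 mM GTP) is added. Only the second defines inhibition.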
Rango-impB inh: prevents formation of the Rango-importin beta complex; Q14974; Rango CFP/YFP FRET sensor + importin beta, 45 min; Potency, µM (titrated, usually from 92.2 µM), inactives show at the top dose inhibition of complex formation; 340,000 tested, 0.031% active; calls by dose curve;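 also: potency is read from the fitted curve at half-maximal effect; 0% = DMSO wells and 100% = buffer wells lacking importin beta; nearly all actives have a fitted effect of over 15% in size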
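FRET biosensor Rango (snurportin 1 IBB between N-terminal EYFP and C-terminal Cerulean), 50 nM in PBS/1 mM DTT/0.02% Tween-20/0.1% BSA, preincubated 5 min RT with compound; 0.125 microM importin beta added, 45 min RT, CFP/YFP FRET ratio read.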
PI5P4Ka inh: PI5P4K alpha (human) kinase inhibition | max response, % | PI5P4Kalpha enzyme, ADP-Glo luminescence, 60 min; active compounds read low | 330,000 tested, 1.2% active | P48426; active = max response of -50% or lower; inconclusive = between -30% and -50%; inactive = -30% or higher; also: value at the top dose of about 77 µM; % is scaled to controls: 0 for no effect and ±100 for the full control effect
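Human PI5P4Kalpha with substrate in 0.038 M HEPES pH 7.4, 0.28 mM EGTA, 0.1% CHAPS, 5% DMSO; reaction started with 5 microM ATP (final), 60 min at room temperature. ADP formed read by ADP-Glo luminescence.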
* = called active by the depositor; ? = inconclusive; . = not tested or not shown. Unless noted, calls follow the shape of the dose curve; as a rule, active = well fitted curve in the direction sought with a large enough effect; inconclusive = small, poorly fitted or top-dose-only effect, or another doubt; inactive = no such curve, though single readings can be large; an effect the other way counts as inactive or inconclusive.

SMILES | PLK1 PBD block | KAT2A inh | VDR inhibitor | Rango release inh | Rango-impB inh | PI5P4Ka inh
COc1ccc(S(=O)(=O)N(CC(=O)Nc2cccc(C(F)(F)F)c2)c2ccc(C)cc2)cc1 | . | -7% | -8% | . | . | .
O=C(O)c1ccc(NC(=S)NC(=O)c2cccc(COc3ccccc3)c2)cc1 | ? | -3% | -13% | -10% | -1% | -55*
COc1ccccc1C(=O)NC(=O)COc1ccc([N+](=O)[O-])cc1 | 2% | -16% | -16% | -1% | 2% | -7
CN=c1scc(-c2cccs2)n1/N=C/c1ccccc1O | -6% | -13% | -16% | 3% | ? | 10
Nc1cc(C(=O)O)c(N)c2c1C(=O)c1ccccc1C2=O | 19µM* | -19% | 8.9µM* | 8% | 4% | -83*
Cc1cc2nc(-c3ccc(NC(=O)c4ccc(OCC(C)C)cc4)cc3)oc2cc1C | . | -6% | 5% | . | . | .
COc1cc(CN(C(=O)COc2ccc(Cl)cc2)c2ccccn2)cc(OC)c1OC | . | -3% | -1% | . | . | .
CC(=O)c1cc(CN2CCN(CCC(C)C)C(CCO)C2)cs1 (stereo not drawn) | 21µM* | -11% | ? | -23% | -1% | -7
CC(C)CN(CC(C)C)C(=O)c1cccc(S(=O)(=O)N2CCc3ccccc32)c1 | 24µM* | -15% | 31% | -4% | -1% | -7
CC(C)(C)OC(=O)N[C@@H](CC(=O)OCc1ccccc1)C(=O)O | 27µM* | 3% | -5% | -15% | -1% | ?
Cc1cc[n+](Cc2ccc([N+](=O)[O-])cc2)cc1 | -4% | -1% | 9% | 10% | -1% | 3
CC(C)CCNS(=O)(=O)c1ccc(N2CCCCS2(=O)=O)cc1 | . | -5% | 5% | . | . | .
CC1=NN(c2ccccc2)C(=O)/C1=C/c1c(O)n(-c2ccc(F)c(Cl)c2)[nH]c1=O | 27µM* | ? | -19% | 16% | 3% | ?
CCc1ccc(NC(=O)CSc2nc3c([nH]c4ccccc43)c(=O)n2C)cc1 | . | -6% | 9% | . | . | .
COc1ccc(/C=N/N2CCN(C3c4ccccc4-c4ccccc43)CC2)cc1O | 27µM* | -11% | -27% | -10% | -2% | 0
O=S(=O)(c1ccc2[nH]c3c(c2c1)CCCC3)N1CCCCC1 | 2% | -17% | 89µM* | 15% | ? | 0
Cc1nn(-c2ccccc2)c(OC(=O)C(C)(C)C)c1Sc1ccccc1 | . | -3% | 79µM* | . | . | .
O=C(/C=C/c1ccccc1)N/C(=C/c1ccccc1)C(=O)Nc1ccc(C(=O)O)cc1 | 27µM* | -3% | ? | 8% | 0% | -19
NC(=O)NC(CC(=O)NCCc1ccc(S(N)(=O)=O)cc1)c1ccc(Cl)cc1 (stereo not drawn) | 15µM* | -4% | ? | -1% | -2% | -17
COc1c(O)cc2c(c1O)[C@@H]1O[C@H](CO)[C@@H](O)[C@H](O)[C@H]1OC2=O | 8% | -16% | -13% | -1% | 2% | 1
O=C(c1ccc2nc(-c3ccco3)c(-c3ccco3)nc2c1)N1CCN(c2ccccc2)CC1 | -11% | ? | 0% | ? | ? | .
CC(=O)[C@@H]1[C@@H]2C(=O)N(Cc3ccccc3)C(=O)[C@@H]2C2c3ccccc3C=CN21 (stereo partly drawn) | 19µM* | -4% | -4% | ? | ? | .
CCOC(Cn1c(SCc2cc(C(C)=O)ccc2OC)nc2ccccc2c1=O)OCC | -10% | -1% | 0% | -13% | 3% | 5
Cc1ccc(S(=O)(=O)Nn2c(C)ccc2C)cc1 | -19% | -18% | 1% | -6% | 2% | -58*
Nc1ccc(/C=C/c2ccc(N)cc2S(=O)(=O)O)c(S(=O)(=O)O)c1 | . | 13µM* | -17% | . | . | .
SMILES | PLK1 PBD block | KAT2A inh | VDR inhibitor | Rango release inh | Rango-impB inh | PI5P4Ka inh
CC(=O)N1CCc2c(sc(NC(=O)c3ccc([N+](=O)[O-])o3)c2C(N)=O)C1 | ? | . | . | . | . | -65*
O=C(Cc1ccccc1)NC(NNc1ccccc1)(C(F)(F)F)C(F)(F)F | 27µM* | -8% | ? | 24% | 5% | -7
COc1ccc(CC(=O)NC(C)CCc2ccccc2)cc1OC (stereo not drawn) | -6% | -3% | -13% | 9% | -2% | -7
CCNC(=O)CC1C(=O)N(c2ccc(F)cc2)C(=O)N1Cc1ccccn1 (stereo not drawn) | 27µM* | -18% | ? | 0% | 2% | .
NS(=O)(=O)c1ccc(NC(=S)NC(=O)C2CCCCC2)cc1 | -10% | -2% | 14% | 0% | 2% | 1
CCOc1cc(/C=C2\SC(=Nc3ccc(CC)cc3)NC2=O)ccc1OCC(=O)O | -24% | -17% | -7% | ? | ? | -91*
CC(C)Nc1nc2ccccc2c(=O)[nH]1 | 21µM* | -16% | ? | 3% | 0% | -5
CCOc1ccc(-c2cc(CCCC(=O)NCCc3ccc(SC)cc3)no2)cc1 | . | -1% | -2% | . | . | .
Cn1c(=O)c(C(=O)CN2CCCc3ccccc32)c(N)n(Cc2ccccc2)c1=O | -15% | -21% | 7% | -22% | ? | -15
CCCC12CN3CC(CCC)(CN(C1)C3c1ccco1)C2=O (stereo not drawn) | 0% | -3% | 15% | 2% | 2% | -4
O=C(CS(=O)(=O)c1cccc2nsnc12)N1CCN(c2ccc(F)cc2)CC1 | . | -7% | 8% | . | . | .
CCc1cnc2c(c1SCC(=O)c1ccc(OC)cc1)c(=O)n(C)c(=O)n2C | . | -5% | 14% | . | . | .
CCN(c1ccc(C)cc1C)S(=O)(=O)c1nnc(NC(=O)c2ccccc2OC)s1 | . | 1% | 12% | . | . | .
O=C(CSc1nc2ccccc2n1Cc1cccc(C(F)(F)F)c1)NCc1ccccc1 | . | 3% | 17% | . | . | .
COc1cc(NC(=O)Cc2cccs2)cc(OC)c1 | 3.4µM* | -5% | -8% | 20% | 3% | -30
COc1ccc(/C=N/N=C2/NC(=O)C(CC(=O)O)S2)cc1OCc1ccc(Cl)cc1Cl (stereo not drawn) | -18% | -22% | -23% | 2% | -3% | -56*
CN(C(=O)COC(=O)c1ccc(=O)n(Cc2ccccc2)n1)c1ccccc1 | 17µM* | -3% | ? | 18% | 1% | ?
Cc1cccc(N2C(=O)C3CCCN3C2=S)c1C (stereo not drawn) | ? | 12% | 12% | 0% | 2% | 9
COC(=O)CC1c2ccccc2C(Cc2ccc3c(c2)OCO3)=C(C)N1C(=O)OC (stereo not drawn) | . | . | -2% | . | . | .
Nc1ccc(N)c(C(=O)O)c1 | 24µM* | 7.9µM* | ? | 0% | ? | -91*
CC(C)N1CSC(=S)N(Cc2ccccc2)C1 | ? | 0% | 79µM* | 5% | 2% | 3
CC(CNC(=O)c1ccc2nc(CCc3ccccc3)oc2c1)c1ccccc1 (stereo not drawn) | . | 2% | -7% | . | . | .
